Measurements published in publication PMC5540273 (PLoS ONE, 2017).

Tests used:
Conditions in all cases: concentration: 1 μM, replicates: in singlicate; n = 1
[1] = system: DYRK1B
[2] = system: DYRK2
[3] = system: EGFR
[4] = system: EIF2AK1
[5] = system: EPHA1
[6] = system: EPHA2
[7] = system: EPHA3
[8] = system: EPHA4
[9] = system: EPHA5
[10] = system: EPHA6
[11] = system: EPHA7
[12] = system: EPHA8
[13] = system: EPHB1
[14] = system: EPHB2
[15] = system: EPHB3
[16] = system: EPHB4
[17] = system: EPHB6
[18] = system: ERBB2
[19] = system: ERBB3
[20] = system: ERBB4
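Further: KINOMEscan kinase panel screen.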

Compound	%Inh [1] [%]	%Inh [2] [%]	%Inh [3] [%]	%Inh [4] [%]	%Inh [5] [%]	%Inh [6] [%]	%Inh [7] [%]	%Inh [8] [%]	%Inh [9] [%]	%Inh [10] [%]	%Inh [11] [%]	%Inh [12] [%]	%Inh [13] [%]	%Inh [14] [%]	%Inh [15] [%]	%Inh [16] [%]	%Inh [17] [%]	%Inh [18] [%]	%Inh [19] [%]	%Inh [20] [%]
CCNc1nccc(-c2c(-c3ccc(F)cc3)ncn2C2CCN(C)CC2)n1	0	100	0	0	0	0	0	5	0	0	0	0	0	0	0	0	9	0	9	0
COc1cccc2c(-c3ccncc3)c(-c3ccc(F)cc3)nn12 [GW468513]	0	0	71	0	5	17	0	18	0	41	0	3	6	0	38	13	37	50	21	68
O=C(Nc1n[nH]c2nc(-c3ccccc3)ccc12)C1CC1 [SB-708999]	0	12	1	0	15	15	0	0	2	0	7	9	0	20	11	3	41	35	67	0
COc1cc(Nc2nccc(N3CCC(NS(=O)(=O)c4ccc(NC(C)=O)cc4)CC3)n2)cc(OC)c1OC [GSK1379825]	8	10	11	7	54	46	0	28	0	37	0	11	6	30	55	38	96.8	18	38	20
Cc1ccc(O)cc1Nc1ccnc2cc(-c3ccc(CN4CCCCC4)o3)ccc12 [GW557777]	0	2	46	0	99.7	94.5	94.9	96.2	99.8	90	0	99.7	100	98.9	95.3	99.7	83	0	7	0
Cl.Cl.NCC(NC(=O)c1cc(-c2cccnc2)c(-c2ccnc3[nH]ccc23)s1)c1ccccc1 (stereo not drawn) [GSK1323434]	17	33	72	0	4	10	40	0	0	2	17	33	23	22	0	18	21	58	1	48
Cc1cccc(Nc2nc(N[C@H]3CCCC[C@H]3N)ncc2C(N)=O)c1.Cl [GSK986310]	37	24	38	22	26	11	58	6	2	6	21	9	32	25	15	4	17	20	0	21
CNc1nccc(-c2ccc3c(N)n[nH]c3c2)n1 [GSK2206003]	99.1	90	25	0	11	0	12	7	0	0	9	18	5	0	5	2	11	50	8	31
Fc1cc(Cl)ccc1Nc1ccnc2cc(-c3ccc(CN4CCSCC4)o3)ccc12 [GW560106]	0	13	71	0	91.1	31	19	10	0	52	0	72	43	19	0	50	91.2	44	77	39
